# Bioassay records: PubChem, National Center for Advancing Translational Sciences (NCATS)
# LmPK inhibitor = qHTS Assay for Inhibitors of Leishmania Mexicana Pyruvate Kinase (LmPK) | Q27686 | purified LmPK, Kinase-Glo ATP luminescence, 1 h | Potency, µM (highest dose often 57.5 µM), most hits filed as inhibitors | actives 0.37% (n = 290,000) | AID 1721, 2009
# Target sequence (Q27686 whole entry, looked up): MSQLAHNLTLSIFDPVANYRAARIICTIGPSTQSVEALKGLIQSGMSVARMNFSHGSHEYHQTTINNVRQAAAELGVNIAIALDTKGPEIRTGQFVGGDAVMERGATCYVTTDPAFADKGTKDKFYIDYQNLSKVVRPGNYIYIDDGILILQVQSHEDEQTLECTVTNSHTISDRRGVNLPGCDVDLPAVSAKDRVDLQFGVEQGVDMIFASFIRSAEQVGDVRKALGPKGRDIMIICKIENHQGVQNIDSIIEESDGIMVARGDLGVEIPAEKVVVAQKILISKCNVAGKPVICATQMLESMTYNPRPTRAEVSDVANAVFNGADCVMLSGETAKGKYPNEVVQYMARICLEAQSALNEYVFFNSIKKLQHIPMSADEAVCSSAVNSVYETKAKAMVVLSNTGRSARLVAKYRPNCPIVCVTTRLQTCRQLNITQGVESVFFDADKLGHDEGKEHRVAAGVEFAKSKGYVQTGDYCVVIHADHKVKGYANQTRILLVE
#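 Kinase-Glo luminescence read after 1 h RT reaction of 0.1 nM LmPK with 0.5 mM PEP and 0.1 mM ADP. Activity scaled between uninhibited and enzyme-free controls.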
# FBPA Giardia inh = qHTS Assay for Inhibitors of Fructose-1,6-bisphosphate Aldolase from Giardia Lamblia | purified Giardia FBPA | AID 2451, 2010 | A8B2U2 | actives 0.71% (n = 290,000) | Potency, µM (doses to about 59.6 µM), most hits filed as inhibitors; further: nearly all actives have a fitted effect of over 55% in size
#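 40 nM FBPA preincubated 10 min at RT with compound (up to 57.5 uM final), then substrate plus GAPDH/TPI/NAD/arsenate coupling and diaphorase/resazurin added. Fluorescence read after 20 min at RT, 525/598 nm.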
# Cycloheximide cs = Cycloheximide Counterscreen for Small Molecule Inhibitors of Shiga Toxin; cell reporter, cycloheximide protein synthesis inhibition counterscreen; actives 12% (n = 300,000); max response, %; in the data active means max response mostly above about 13%, no sharp cut-off; inactive means mostly below about 14%; further: read at 38.3 µM for the half of the compounds with a filed dose
# Tb PYK inh = qHTS of Trypanosoma Brucei Inhibitors; actives 0.12% (n = 410,000); pyruvate kinase (Trypanosoma brucei), Q57TT1; TbPYK enzyme, Kinase-Glo Plus ATP luminescence, 45 min; Potency, µM (titrated, usually from 76.8 µM), usual class: inhibitors; AID 624173, 2012; further: nearly all actives have a fitted effect of over 50% in size
#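 T. brucei PYK with substrate was exposed to pin-transferred compounds across a concentration series, then started with 130 uM ADP (final). After 45 min at room temperature, Kinase-Glo Plus luminescence was read, normalized and curve-fitted.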
# Sm TGR inh = qHTS Assay for the Inhibitors of Schistosoma Mansoni Peroxiredoxins. Potency, µM (doses to about 114 µM), actives largely listed as inhibitors. actives 3% (n = 360,000). AID 485364, 2010. Schistosoma mansoni thioredoxin glutathione reductase (TGR), Q962Y6. purified TGR, DTNB reduction, TNB absorbance 405 nm; further: nearly all actives have a fitted effect of over 60% in size
#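 Kinetic colorimetric format: TGR-catalysed, NADPH-driven DTNB reduction monitored via TNB absorbance. Enzyme dispensed at 20 nM; compound exposure 15 min at room temperature before reaction start.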
# Shiga inhibitor = A qHTS for Small Molecule Inhibitors of Shiga Toxin | Vero cells, Shiga toxin protein synthesis inhibition reporter | inhibition, % at 38.7 µM | actives 9.2% (n = 290,000); in the data active means inhibition mostly above about 28%, no sharp cut-off; inactive means mostly below about 43%
# Numbers stand for hits; – = inactive; ? = inconclusive; · = not tested or not shown; [ ] = remark or other dose. The full list was thinned out, with hits kept by preference. Unless noted, the call rests on the fitted dose curve; in most records, active means well fitted curve in the direction sought with a large enough effect; inconclusive means small, poorly fitted or top-dose-only effect, or another doubt; inactive means no such curve, though single readings can be large; an effect the other way counts as inactive or inconclusive.
SMILES,LmPK inhibitor,FBPA Giardia inh,Cycloheximide cs,Tb PYK inh,Sm TGR inh,Shiga inhibitor
COc1ccc(N(C(=O)Cc2cccs2)C(C(=O)NC2CCCC2)c2ccncc2)cc1OC (configuration not stated),–,–,–,–,–,–
Cc1cc(C(=O)CS(=O)(=O)c2ccccc2)cc(C)c1OC(=O)N(C)C,–,–,25,–,–,62
CC1C/C(=C/c2cccs2)C(=O)/C(=C/c2cccs2)C1 (configuration not stated),–,–,–,–,–,–
CCOC(=O)c1ccc(NC(=O)NCCN2CCCCC2)cc1,–,–,9.3,–,–,–
CCOc1ccc(CNC(=O)Cn2nc(C)c3nn(-c4ccc(Cl)cc4)c(C)c3c2=O)cc1OC,·,·,·,–,–,·
COc1cc2ncnc(Nc3ccc4c(c3)OCO4)c2cc1OC,–,–,–,–,–,–
CCc1ccccc1NC(=O)C(=O)NCCc1sc(-c2cccc(C)c2)nc1C,·,·,·,–,–,·
O=C(O)CO.[NH2-].[NH2-].[Pt+2],·,·,·,–,·,·
Cc1[nH]n(-c2cccc(Cl)c2)c(=O)c1C=NCC(C)C,–,–,43,–,–,96
CCOCCn1c(COc2ccc(C)cc2)nc2ccccc21,–,–,37,–,–,40
Cc1ccc(S(=O)(=O)N(C)c2ccc(OCC(=O)Nc3nc4c(ccc5ccccc54)s3)cc2)cc1,–,–,–,–,–,–
Cc1ccc(S(=O)(=O)CC(=O)c2cc(C)c(OC(=O)N(C)C)c(C)c2)cc1,–,–,–,–,–,–
CCCCOCCCNC(=O)COc1ccccc1,–,–,–,–,–,–
Clc1ccccc1Cn1nnc2c(NCC3CC3)ncnc21,–,–,–,–,–,–
Clc1ccc(C=NNc2ccccn2)c(Cl)c1,·,·,·,–,·,·
CCCN1C(=O)/C(=C/c2ccc(C)o2)SC1=Nc1ccc(OC)cc1,–,–,–,–,40µM,–
COc1ccc(NC(=O)COc2ccccc2)cc1Cl,–,–,–,–,–,·
COc1ccc(-c2oc3ccccc3c(=O)c2OC(C)=O)cc1,–,–,33.9,–,–,68.2
Cc1ccc2nc(NC(=S)NC(=O)c3ccc(OC(C)C)cc3)sc2c1,12.6µM,–,–,–,0.708µM,–
CCOCCCNC(=O)C1CCC(CNS(=O)(=O)c2ccc(NC(C)=O)cc2)CC1 (configuration not stated),·,·,·,–[15.4 µM],–,·
COc1ccc(C(=S)N2CCN(c3ccccc3C)CC2)cc1OC,·,·,·,–,·,·
COc1ccc(/C=C/C(=O)c2c(OC)cc(O)cc2OC)cc1,·,–,36,·,·,65
O=C(CC(=O)c1ccccc1)Nc1ccc(Cl)cc1,–,–,36.2,–,31.6µM,79.6
O=C(Nc1ccc2c(c1)CCC2)c1ncoc1-c1ccccc1F,–,–,27,–,–,–
Cc1ccc(C(C)C)c(OCc2ccc(C(=O)N/N=C/c3ccc(C(=O)O)cc3)cc2)c1,–,–,11.3,–,–,–
SMILES,LmPK inhibitor,FBPA Giardia inh,Cycloheximide cs,Tb PYK inh,Sm TGR inh,Shiga inhibitor
Cc1cc(C)c2[nH]c(=O)c(CN(Cc3ccco3)C(=O)C3CCCO3)cc2c1 (configuration not stated),–,–,–,–,25.1µM,–
Cn1c(O)c(/C=N/N2CCOCC2)c(=O)n(-c2ccccc2)c1=S,–,–,–,–,–,–
O=C(N/N=C/c1cccs1)c1n[nH]c2c1CCCC2,14.1µM,–,–,–,–,–
O=C(CSCc1ccccc1Br)NNC(=S)NCc1ccco1,–,–,–,?,–,–
CCOc1ccc(NC(=O)/C=C/c2ccccc2)c([N+](=O)[O-])c1,–,–,25,–,–,–
COc1ccc(-n2nc(C(=O)N(C)c3cc(C)ccc3C)c3c4ccccc4n(C)c3c2=O)cc1Cl,·,·,·,–,–,·
O=[N+]([O-])c1ccc(NCc2ccc(Cl)cc2)nc1,–,–,39.2,–,–,62.7
O=C(NCc1cccs1)c1cc(C2CC2)on1,–,–,22,–,–,64
O=C(c1cccs1)c1ccc(-c2cccs2)s1,?,–,30,–,–,–
O=C(CSC(=S)N1CCSCC1)c1ccc(Cl)cc1,–,–,39,–,–,82
COc1ccc(OC)c(NC(=O)C2CCN(Cc3cnn(-c4ccccc4)c3-n3cccc3)CC2)c1,–,–,–,–,–,–
COc1ccc(NC(=O)CCCc2ccccc2)cc1OC,–,–,54,–,–,89
O=S(=O)(Oc1ccc(Cl)cc1)c1cccc2cccnc12,–,–,16,–,–,–
O=C1N=C(N2CCCCC2)S/C1=C\c1ccccc1F,–,–,22.2,–,–,60.8
COc1ccc(/C=N/Nc2nc(C(=O)O)cs2)cc1,–,–,25,?,–,34
O=C(Nc1cccc(Cl)c1)N1CCN(Cc2ccccc2)CC1,–,–,21,–,–,41
Cc1ccc(NC(=O)c2cc(C)n(-c3ccccc3)c2C)cc1,?,?,26,–,–,–
COCCNP(=O)(c1ccccc1)c1nc2ccccc2s1 (configuration not stated),–,–,–,·,–,–
O=C(c1ccc2c(c1)OCO2)c1cn(Cc2ccc(Cl)cc2)c2ccc(F)cc2c1=O,·,·,·,–,–,·
CC1(C)Oc2cc3oc(=O)ccc3cc2C[C@@H]1O,·,·,·,–,·,·
Cc1cc(-n2c(C)nc3ccccc3c2=O)ccc1NC(=O)c1ccc([N+](=O)[O-])cc1,·,·,·,–,–,·
CSc1nc2ccc(Br)cc2[nH]1,–,–,–,–,·,–
CC(=O)O[C@H]1CC[C@@]2(C)C(=CCC3C2CC[C@]2(C)C(c4cccnc4)=CCC32)C1 (some centres not stated),·,·,·,–,·,·
Cc1cc(C(=O)Cn2nc(C(=O)O)c3ccccc3c2=O)c(C)n1-c1ccc(OC(F)F)cc1,–,–,–,–,–,–
CC1=C(O)C(=O)C(c2c(C)cc(C)c(Br)c2C)=C(O)C1=O,·,·,·,–,·,·
SMILES,LmPK inhibitor,FBPA Giardia inh,Cycloheximide cs,Tb PYK inh,Sm TGR inh,Shiga inhibitor
O=C(NCCc1ccc(F)cc1)C1CCN(C(=O)Nc2ccccc2)CC1,·,·,·,–,–,·
Cc1ccc(CNC(=O)CN2C(=O)COc3ccccc32)cc1,·,·,·,–,–,·
O=C1CC(N2CCOCC2)C(=O)N1c1cc(Cl)cc(Cl)c1 (configuration not stated),–,–,–,–,35.5µM,–
CC(C)N(CC#CC(O)(c1ccccc1)c1ccccc1)CCO,–,–,–,–,–,–
Cc1ccc(C(=O)NCc2ccc3c(c2)OCO3)cc1,–,–,12.6,–,–,–
CC(C)Oc1ccc(C(=O)NCC(=O)N2CCN(S(=O)(=O)/C=C/c3ccccc3)CC2)cc1,·,·,·,–,–,·
Oc1cc2c(cc1CN1CCN(c3ccc(F)cc3)CC1)OCO2,–,–,–,–,2.51µM,–
COC(=O)[C@@]1(Cc2ccc(OC)cc2)[C@H]2c3cc(C(=O)N(C)C)n(Cc4ccsc4Br)c3C[C@H]2CN1C(=O)c1ccccc1,·,–,·,·,·,·
